In PubChem BioAssay (EPA / NIEHS):
Records with an inconclusive call do not appear. Calls of active or inactive are those of the source. The calls were made as follows, unless noted: active = hit-call score of the fitted dose curve at least 0.9, where 1 is the maximum; inactive = score below 0.9.

Key:
[1] = target: Oxysterols receptor LXR-alpha (Homo sapiens) (UniProt Q13133); experiment: ATG_LXRa_TRANS: Attagene TRANS-FACTORIAL HepG2 Assay for human Liver X Receptor alpha (LXRa) (AID 2282980; active = hit-call score of the fitted dose curve at least 0.9, where 1 is the maximum); details: HepG2 Attagene TRANS reporter, LXRa transactivation
Chain of Oxysterols receptor LXR-alpha (Homo sapiens) (Q13133 whole entry, looked up): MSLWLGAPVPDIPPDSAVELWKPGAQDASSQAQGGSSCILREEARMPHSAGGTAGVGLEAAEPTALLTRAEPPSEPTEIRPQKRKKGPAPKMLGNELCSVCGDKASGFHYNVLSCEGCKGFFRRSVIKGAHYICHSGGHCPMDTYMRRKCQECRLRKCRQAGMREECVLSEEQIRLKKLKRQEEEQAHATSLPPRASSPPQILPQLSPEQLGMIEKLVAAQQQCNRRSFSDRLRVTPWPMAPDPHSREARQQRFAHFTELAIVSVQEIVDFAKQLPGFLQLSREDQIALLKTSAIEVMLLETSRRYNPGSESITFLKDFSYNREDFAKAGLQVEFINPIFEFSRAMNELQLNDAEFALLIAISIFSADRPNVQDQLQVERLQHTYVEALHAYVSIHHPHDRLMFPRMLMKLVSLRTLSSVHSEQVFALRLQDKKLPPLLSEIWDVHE
Procedure, shortened: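 Transient HepG2 transfectants, 24 h dosing, RT-PCR/CE mRNA reporter quantitation; gain-of-signal vs DMSO.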

[2] = target: Oxysterols receptor LXR-beta (Homo sapiens) (UniProt P55055); experiment: ATG_LXRb_TRANS: Attagene TRANS-FACTORIAL HepG2 Assay for human Liver X Receptor beta (LXRb) (AID 2282981; active = hit-call score of the fitted dose curve at least 0.9, where 1 is the maximum); details: HepG2 Attagene TRANS GAL4-LXRb reporter, mRNA
Chain of Oxysterols receptor LXR-beta (Homo sapiens) (P55055 whole entry, looked up, the tested form may be a part): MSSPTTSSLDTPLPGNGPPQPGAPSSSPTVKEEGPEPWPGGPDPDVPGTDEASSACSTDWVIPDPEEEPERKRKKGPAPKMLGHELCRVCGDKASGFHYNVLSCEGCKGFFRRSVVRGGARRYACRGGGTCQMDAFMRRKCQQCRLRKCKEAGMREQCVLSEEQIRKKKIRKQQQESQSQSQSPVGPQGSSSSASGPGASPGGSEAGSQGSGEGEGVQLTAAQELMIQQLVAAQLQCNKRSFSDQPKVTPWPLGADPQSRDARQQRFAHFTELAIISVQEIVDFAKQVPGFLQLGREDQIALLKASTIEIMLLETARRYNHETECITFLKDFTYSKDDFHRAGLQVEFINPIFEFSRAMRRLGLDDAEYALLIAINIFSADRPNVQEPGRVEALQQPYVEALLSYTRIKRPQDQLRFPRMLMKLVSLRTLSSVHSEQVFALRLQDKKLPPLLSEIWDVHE
Procedure, shortened: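 Measures induction of a Gal4-driven reporter transcript in HepG2 cells expressing an exogenous LXRb-Gal4 fusion. Cells are exposed to compound for 24 h before RNA isolation and RT-PCR with capillary electrophoresis detection.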

[3] = target: Hepatocyte nuclear factor 4-alpha (Homo sapiens) (UniProt P41235); experiment: ATG_HNF4a_TRANS: Attagene TRANS-FACTORIAL HepG2 Assay for human Hepatocyte Nuclear Factor 4 alpha (HNF4a) (AID 2282982; active = hit-call score of the fitted dose curve at least 0.9, where 1 is the maximum); details: HepG2 HNF4a transactivation reporter, mRNA readout
Chain of Hepatocyte nuclear factor 4-alpha (Homo sapiens) (P41235 whole entry, looked up, the tested form may be a part): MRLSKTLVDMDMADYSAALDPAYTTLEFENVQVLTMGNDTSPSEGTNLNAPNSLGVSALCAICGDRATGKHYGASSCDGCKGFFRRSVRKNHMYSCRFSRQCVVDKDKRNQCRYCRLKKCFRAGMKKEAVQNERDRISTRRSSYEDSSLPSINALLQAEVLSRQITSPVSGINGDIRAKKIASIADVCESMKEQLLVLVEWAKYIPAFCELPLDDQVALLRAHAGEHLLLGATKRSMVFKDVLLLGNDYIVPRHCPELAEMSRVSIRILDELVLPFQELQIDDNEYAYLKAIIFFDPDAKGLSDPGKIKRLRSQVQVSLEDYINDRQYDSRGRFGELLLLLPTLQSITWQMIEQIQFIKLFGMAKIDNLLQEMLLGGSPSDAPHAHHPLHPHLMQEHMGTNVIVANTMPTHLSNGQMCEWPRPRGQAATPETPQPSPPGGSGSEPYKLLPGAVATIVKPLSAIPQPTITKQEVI
Procedure, shortened: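 In this trans-factorial format, a chimeric HNF4a-GAL4 fusion drives a GAL4-UAS reporter in transfected HepG2 liver cells. After 24 h treatment, reporter mRNA induction is measured by RT-PCR with capillary electrophoresis, relative to DMSO.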

[4] = ATG_M_32_TRANS: Attagene TRANS-FACTORIAL HepG2 Assay for M32 Transcription Factor (Internal Marker) (AID 2282984; active = hit-call score of the fitted dose curve at least 0.9, where 1 is the maximum); details: HepG2 Attagene TRANS M32 internal marker reporter
Procedure, shortened: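 After 24 h dosing of transfected HepG2 cells, total RNA was reverse-transcribed, reporter sequences PCR-amplified, 6-FAM labelled by primer extension and HpaI-digested before capillary electrophoresis. Signal increase over DMSO was fitted.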

[5] = target: Nuclear receptor subfamily 4 group A member 2 (Homo sapiens) (UniProt P43354); experiment: ATG_NURR1_TRANS: Attagene TRANS-FACTORIAL HepG2 Assay for human Nuclear Receptor Related Protein 1 (NURR1) (AID 2282985; active = hit-call score of the fitted dose curve at least 0.9, where 1 is the maximum); details: HepG2 Attagene TRANS reporter, mRNA readout
Chain of Nuclear receptor subfamily 4 group A member 2 (Homo sapiens) (P43354 whole entry, looked up, the tested form may be a part): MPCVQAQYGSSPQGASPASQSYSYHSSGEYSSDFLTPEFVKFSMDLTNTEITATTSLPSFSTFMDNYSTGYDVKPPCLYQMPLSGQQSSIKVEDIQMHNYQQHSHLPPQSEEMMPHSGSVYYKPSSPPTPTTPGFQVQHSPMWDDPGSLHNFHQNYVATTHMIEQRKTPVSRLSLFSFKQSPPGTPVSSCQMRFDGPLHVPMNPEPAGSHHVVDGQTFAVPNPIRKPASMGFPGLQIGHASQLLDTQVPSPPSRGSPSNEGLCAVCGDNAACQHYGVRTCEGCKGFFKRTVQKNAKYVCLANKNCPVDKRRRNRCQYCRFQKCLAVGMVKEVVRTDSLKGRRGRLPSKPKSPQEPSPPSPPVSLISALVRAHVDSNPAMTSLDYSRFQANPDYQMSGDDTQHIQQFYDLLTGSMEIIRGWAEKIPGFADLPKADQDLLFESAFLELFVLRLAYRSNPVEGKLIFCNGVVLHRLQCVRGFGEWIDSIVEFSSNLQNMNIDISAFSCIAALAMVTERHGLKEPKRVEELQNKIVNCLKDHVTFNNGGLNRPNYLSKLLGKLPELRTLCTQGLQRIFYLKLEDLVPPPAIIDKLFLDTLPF
Procedure, shortened: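 Chimeric NR-Gal4 fusion activity measured in HepG2 after 24 h treatment. Reporter transcripts detected by RT-PCR and capillary electrophoresis fluorescence; positive-direction curve fitting against DMSO.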

[6] = target: Nuclear respiratory factor 1 (Homo sapiens) (UniProt Q16656); experiment: ATG_NRF1_CIS: Attagene CIS-FACTORIAL HepG2 Assay for human Nuclear Respiratory Factor 1 (NRF1) Orphan Gene (AID 2282987); details: HepG2 NRF1 cis-element reporter, Attagene multiplex; actives raise or lower the signal
Chain of Nuclear respiratory factor 1 (Homo sapiens) (Q16656 whole entry, looked up, the tested form may be a part): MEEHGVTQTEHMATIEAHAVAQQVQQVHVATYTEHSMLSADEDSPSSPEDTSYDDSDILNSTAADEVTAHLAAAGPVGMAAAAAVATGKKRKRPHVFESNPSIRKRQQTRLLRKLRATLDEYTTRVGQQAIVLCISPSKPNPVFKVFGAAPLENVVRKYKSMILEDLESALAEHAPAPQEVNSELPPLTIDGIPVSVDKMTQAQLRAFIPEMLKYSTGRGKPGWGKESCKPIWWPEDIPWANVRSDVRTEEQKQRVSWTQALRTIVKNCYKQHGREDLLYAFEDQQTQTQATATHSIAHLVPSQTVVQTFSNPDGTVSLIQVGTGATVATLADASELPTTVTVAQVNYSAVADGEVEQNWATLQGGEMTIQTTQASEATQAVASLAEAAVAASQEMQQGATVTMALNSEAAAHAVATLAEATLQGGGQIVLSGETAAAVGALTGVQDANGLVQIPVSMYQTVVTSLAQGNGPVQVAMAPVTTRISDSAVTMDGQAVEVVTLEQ
Procedure, shortened: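 Cells (HepG2, transient MRTU transfection) are exposed to compound for 24 h, then RNA isolated and reporter mRNA amplified and fluorescently labelled. Fragments are separated by capillary electrophoresis; signal change is fitted bidirectionally relative to DMSO.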

[7] = target: Myc proto-oncogene protein (Homo sapiens) (UniProt P01106); experiment: ATG_Myc_CIS: Attagene CIS-FACTORIAL HepG2 Assay for human Myelocytomatosis (Myc) Proto-Oncogene Transcription Factor (AID 2282990); details: HepG2, Attagene cis-reporter transcription factor activity; actives raise or lower the signal
Chain of Myc proto-oncogene protein (Homo sapiens) (P01106 whole entry, looked up): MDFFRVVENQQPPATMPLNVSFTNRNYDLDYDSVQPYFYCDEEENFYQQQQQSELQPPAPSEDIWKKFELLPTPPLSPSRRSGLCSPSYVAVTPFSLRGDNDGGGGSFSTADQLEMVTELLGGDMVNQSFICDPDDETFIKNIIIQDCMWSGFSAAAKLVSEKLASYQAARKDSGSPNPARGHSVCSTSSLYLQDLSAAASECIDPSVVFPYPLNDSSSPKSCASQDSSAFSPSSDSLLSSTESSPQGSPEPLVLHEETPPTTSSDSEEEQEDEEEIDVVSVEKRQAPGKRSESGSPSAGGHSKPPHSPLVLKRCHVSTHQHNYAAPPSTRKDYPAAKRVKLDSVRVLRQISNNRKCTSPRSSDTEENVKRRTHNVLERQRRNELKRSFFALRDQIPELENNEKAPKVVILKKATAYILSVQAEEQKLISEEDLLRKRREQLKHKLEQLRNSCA
Procedure, shortened: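 HepG2 cells transiently transfected with multiple cis-promoter-driven reporter transcription units, so endogenous TF activity is read. After 24 h compound exposure, reporter mRNA was quantified by RT-PCR, 6-FAM labelling, HpaI digestion and capillary electrophoresis; bidirectional fit versus DMSO.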

[8] = ATG_NRF2_ARE_CIS: Attagene CIS-FACTORIAL HepG2 Assay for human Nuclear Factor Erythroid 2 Related Factor 2 (NFR2) response to Antioxidant Response Elements (ARE) (AID 2282992); details: HepG2 Attagene ARE/NRF2 reporter, transcription factor activity; actives raise or lower the signal;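 as to AC50: reporter mRNA level measured by RT-PCR and capillary electrophoresis fluorescence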
Procedure, shortened: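 Readout: reporter mRNA quantified by RT-PCR plus FAM-labelled primer extension, HpaI digestion and capillary electrophoresis, 24 h after dosing transfected HepG2 cells. Gain or loss of signal is fitted bidirectionally against DMSO baseline.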

[9] = ATG_Oct_MLP_CIS: Attagene CIS-FACTORIAL HepG2 Assay for human Octamer-Binding Transcription Factor (Oct) (AID 2282993); details: HepG2 Attagene cis-factorial Oct reporter, mRNA; actives raise or lower the signal
Procedure, shortened: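 HepG2, transient MRTU transfection, cis promoter elements; 24 h dosing; RT-PCR/CE fluorescence read-out of reporter mRNA; fit both directions vs DMSO.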

[10] = target: Cellular tumor antigen p53 (Homo sapiens) (UniProt P04637); experiment: ATG_p53_CIS: Attagene CIS-FACTORIAL HepG2 Assay for human p53 Transcription Factor (AID 2282994); details: HepG2 p53 cis-element reporter, Attagene mRNA; actives raise or lower the signal
Chain of Cellular tumor antigen p53 (Homo sapiens) (P04637 whole entry, looked up): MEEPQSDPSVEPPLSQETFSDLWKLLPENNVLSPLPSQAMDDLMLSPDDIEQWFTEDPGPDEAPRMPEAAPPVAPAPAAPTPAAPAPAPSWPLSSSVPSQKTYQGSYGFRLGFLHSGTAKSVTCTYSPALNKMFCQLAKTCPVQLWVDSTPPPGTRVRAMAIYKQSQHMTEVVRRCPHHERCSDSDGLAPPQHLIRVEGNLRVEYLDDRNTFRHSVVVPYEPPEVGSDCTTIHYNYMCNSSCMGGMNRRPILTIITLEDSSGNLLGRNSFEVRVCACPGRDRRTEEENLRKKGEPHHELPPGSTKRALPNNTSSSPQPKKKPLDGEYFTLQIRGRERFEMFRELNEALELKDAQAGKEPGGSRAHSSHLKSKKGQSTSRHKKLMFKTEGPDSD
Procedure, shortened: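 Read-out: reporter mRNA by RT-PCR plus capillary electrophoresis with fluorescence detection. Human HepG2 liver cells carried transfected multi-reporter cis-element constructs, dosed 24 h. Gain or loss of signal fitted bidirectionally against DMSO control.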

[11] = BSK_3C_TissueFactor: BioMAP Diversity Plus: 3C Assay for Tissue Factor Biomarker Activity (AID 2282997); details: BioMAP 3C HUVEC, tissue factor biomarker readout; actives raise or lower the signal
Procedure, shortened: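 Cells used were primary human umbilical vein endothelial cells. They were dosed with chemical, and after 24 h Tissue Factor was quantified by ELISA. Curves were fitted bidirectionally with DMSO as baseline.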

[12] = BSK_3C_uPAR: BioMAP Diversity Plus: 3C Assay for Urokinase-type plasminogen activator receptor (uPAR) Biomarker Activity (AID 2282998); details: BioMAP 3C HUVEC, uPAR biomarker ELISA; actives raise or lower the signal
Procedure, shortened: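 A multiplexed primary-cell system built on human umbilical vein endothelium was used, with chemical present for 24 h before reading. Cell-surface uPAR was detected by ELISA; signal change in either direction counted against DMSO.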

[13] = BSK_3C_VCAM1: BioMAP Diversity Plus: 3C Assay for Vascular cell adhesion molecule 1 (VCAM1) Biomarker Activity (AID 2282999); details: BioMAP 3C HUVEC, VCAM1 ELISA, cytokine-stimulated; actives raise or lower the signal
Procedure, shortened: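 Vascular primary endothelium (human umbilical vein) was exposed to chemicals and assayed 24 h later. VCAM-1 levels came from ELISA, with DMSO serving as baseline for bidirectional fitting.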

[14] = BSK_4H_Eotaxin3: BioMAP Diversity Plus: 4H Assay for Eotaxin 3 Biomarker Activity (AID 2283000); details: primary human endothelial cells (HUVEC); actives raise or lower the signal
Procedure, shortened: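 Endothelial primary cells (human umbilical vein) exposed to compound for 24 h. ELISA detection of Eotaxin-3.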

[15] = target: Glucocorticoid receptor (Homo sapiens) (UniProt P04150); experiment: ATG_GR_TRANS: Attagene TRANS-FACTORIAL HepG2 Assay for human Glucocorticoid Receptor (GR) (AID 2282978; active = hit-call score of the fitted dose curve at least 0.9, where 1 is the maximum;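 also: activators score as hits since higher reporter transcript over DMSO is fitted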); details: HepG2 Attagene TRANS GR reporter, mRNA transcription
Chain of Glucocorticoid receptor (Homo sapiens) (P04150 whole entry, looked up, the tested form may be a part): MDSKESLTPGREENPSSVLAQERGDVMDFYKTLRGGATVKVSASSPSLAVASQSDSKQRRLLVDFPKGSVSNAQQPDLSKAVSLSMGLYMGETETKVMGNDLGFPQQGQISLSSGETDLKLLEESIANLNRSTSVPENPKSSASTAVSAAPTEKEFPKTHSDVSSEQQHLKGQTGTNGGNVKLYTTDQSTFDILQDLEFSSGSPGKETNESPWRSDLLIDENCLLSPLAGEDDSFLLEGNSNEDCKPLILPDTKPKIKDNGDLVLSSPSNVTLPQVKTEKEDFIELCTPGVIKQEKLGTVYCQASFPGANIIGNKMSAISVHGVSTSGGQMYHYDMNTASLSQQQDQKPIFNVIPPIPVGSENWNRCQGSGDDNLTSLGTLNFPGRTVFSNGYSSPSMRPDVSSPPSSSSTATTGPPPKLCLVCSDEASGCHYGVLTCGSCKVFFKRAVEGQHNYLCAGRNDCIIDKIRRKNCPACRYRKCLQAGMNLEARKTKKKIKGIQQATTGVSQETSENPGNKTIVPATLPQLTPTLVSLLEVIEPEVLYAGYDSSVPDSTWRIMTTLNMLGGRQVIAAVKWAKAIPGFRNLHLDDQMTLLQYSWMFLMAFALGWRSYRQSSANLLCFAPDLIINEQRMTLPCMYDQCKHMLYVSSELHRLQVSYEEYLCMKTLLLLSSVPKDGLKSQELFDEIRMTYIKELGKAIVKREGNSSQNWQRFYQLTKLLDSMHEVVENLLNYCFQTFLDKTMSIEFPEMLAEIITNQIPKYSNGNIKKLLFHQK
Procedure, shortened: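 Reporter transcript levels, detected by fluorescence after RT-PCR and capillary electrophoresis, served as the endpoint. HepG2 cells bearing transfected GAL4-UAS reporters responsive to NR-GAL4 chimeras were incubated with compound 24 h; DMSO defined baseline.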

[16] = ATG_M_06_TRANS: Attagene TRANS-FACTORIAL HepG2 Assay for M06 Transcription Factor (Internal Marker) (AID 2282983; active = hit-call score of the fitted dose curve at least 0.9, where 1 is the maximum); details: HepG2 Attagene TRANS M06 internal marker reporter
Procedure, shortened: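 Human liver HepG2 cells bearing transiently transfected chimeric NR-GAL4 reporter units were treated with chemicals for 24 h. Total RNA was reverse-transcribed, reporter sequences amplified and labelled, then quantified by capillary electrophoresis. Activity was fitted upward relative to DMSO.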

[17] = target: Transcriptional activator Myb (Homo sapiens) (UniProt P10242); experiment: ATG_Myb_CIS: Attagene CIS-FACTORIAL HepG2 Assay for human Myeloblastosis (Myb) Proto-Oncogene Transcription Factor (AID 2282986); details: HepG2 Attagene CIS-FACTORIAL Myb reporter transcription; actives raise or lower the signal
Chain of Transcriptional activator Myb (Homo sapiens) (P10242 whole entry, looked up): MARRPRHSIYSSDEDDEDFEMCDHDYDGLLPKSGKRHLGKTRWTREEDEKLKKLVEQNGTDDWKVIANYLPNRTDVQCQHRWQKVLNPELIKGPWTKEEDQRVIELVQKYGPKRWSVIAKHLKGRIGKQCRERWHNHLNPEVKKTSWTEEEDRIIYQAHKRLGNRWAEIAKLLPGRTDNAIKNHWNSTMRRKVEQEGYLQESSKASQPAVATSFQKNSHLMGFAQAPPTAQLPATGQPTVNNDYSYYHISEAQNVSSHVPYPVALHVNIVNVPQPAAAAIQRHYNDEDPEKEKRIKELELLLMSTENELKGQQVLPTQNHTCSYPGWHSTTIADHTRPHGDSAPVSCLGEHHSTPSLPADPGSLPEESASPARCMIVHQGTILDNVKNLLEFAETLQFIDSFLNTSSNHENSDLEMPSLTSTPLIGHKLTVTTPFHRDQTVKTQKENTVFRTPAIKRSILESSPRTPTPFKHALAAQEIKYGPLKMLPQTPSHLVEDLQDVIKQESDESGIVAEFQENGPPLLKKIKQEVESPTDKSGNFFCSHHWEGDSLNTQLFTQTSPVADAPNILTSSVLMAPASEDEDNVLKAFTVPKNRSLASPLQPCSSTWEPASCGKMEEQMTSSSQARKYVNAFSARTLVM
Procedure, shortened: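 Transiently transfected HepG2 cells, treated 24 h. Reporter mRNA quantified by RT-PCR/capillary electrophoresis; bidirectional fit relative to DMSO.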

[18] = ATG_NFI_CIS: Attagene CIS-FACTORIAL HepG2 Assay for human Nuclear Factor I (NFI) (AID 2282989); details: HepG2 cis-regulatory reporter, NFI response element transcription; actives raise or lower the signal
Procedure, shortened: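 Cells: human liver HepG2, transiently transfected with promoter-regulated reporter transcription units. Exposure 24 h. Detection: fluorescent RT-PCR products separated by capillary electrophoresis, normalised to DMSO negative control.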

[19] = ATG_NF_kB_CIS: Attagene CIS-FACTORIAL HepG2 Assay for human Nuclear Factor Kappa B (NF-kB) (AID 2282991); details: HepG2 Attagene cis-factorial NF-kB reporter mRNA; actives raise or lower the signal
Procedure, shortened: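 Measures mRNA induction of an NF-kB-responsive cis-element reporter in HepG2 cells transfected with multiple reporter units, sampled 24 h post-dosing; quantified by fluorescence after RT-PCR and capillary electrophoresis, fitted for activation or inhibition against DMSO.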

Measured: AC50

OC12N=C(c3ccccc3)SC1Cc1cc(Cl)ccc12 (stereo not given)
active: [8] 3.75 µM | [11] 5.1 µM | [14] 20 µM
not listed: [15] | [16] | [17] | [18] | [19]
inactive: all other assays above

CC(C)(C)c1cc(/C=C2\SC(N)=NC2=O)cc(C(C)(C)C)c1O
active: [18] 18.4 µM | [8] 11.6 µM | [10] 11 µM | [11] 14.8 µM | [12] 31.6 µM | [13] 29.4 µM | [14] 30.4 µM
not listed: [1] | [2] | [3] | [9]
inactive: all other assays above

O=C(O)Cn1c(=O)n(Cc2ccc(Br)cc2F)c(=O)c2ccc(Cl)cc21
active: [19] 161 µM | [8] 26.5 µM
not listed: [1] | [2] | [3] | [4] | [9] | [18]
inactive: all other assays above

CCCCCCCCCCCO
inactive: [5] | [6] | [18] | [7] | [19] | [8] | [9] | [10]
active: [4] 166 µM | [11] 36.4 µM | [12] 34.2 µM | [13] 36.3 µM | [14] 31.6 µM

CN1C(=O)N(c2ccccc2Br)Cc2cnc(Nc3ccc4c(c3)OCC(CO)O4)nc21 (stereo not given)
inactive: [15] | [4] | [5] | [17] | [6] | [19] | [8]
active: [7] 2.93 µM | [10] 0.0368 µM | [11] 9.9 µM | [12] 10.7 µM | [13] 33.6 µM | [14] 9.49 µM

COc1cccc([C@H](O)C2CCN(CCc3ccc(F)cc3)CC2)c1OC
active: [8] 140 µM | [10] 100 µM
not listed: [1] | [2] | [3] | [5] | [9] | [16]
inactive: all other assays above

O=c1ccc2ccccc2o1
inactive: [16] | [6] | [7] | [19] | [8] | [10] | [11] | [12] | [13] | [14]

CCCCCCCCCCCCO
active: [11] 36.3 µM | [12] 32.7 µM | [13] 38.7 µM | [14] 31.1 µM
not listed: [5] | [15] | [17] | [19]
inactive: all other assays above

O=C(O)c1ccccc1C(=O)OCc1ccccc1
not listed: [1] | [3] | [4] | [9] | [15] | [17] | [18]
inactive: all other assays above

CN(C[C@@H](CC[N+]12CCC(C3CCCCC3)(CC1)CC2)c1ccc(Cl)c(Cl)c1)C(=O)c1cc(C(F)(F)F)cc(C(F)(F)F)c1
inactive: [15] | [16] | [17] | [6] | [7] | [19] | [8] | [10]
active: [4] 18.4 µM | [11] 23.5 µM | [12] 14.3 µM | [13] 31.9 µM | [14] 30.4 µM

Cc1cccc2ccccc12
not listed: [1] | [15] | [17] | [18]
inactive: all other assays above

Clc1cc(Cl)c2c(c1)N=C1CCCCCN1C2
active: [19] 72.4 µM | [8] 20.8 µM | [10] 50 µM
not listed: [1] | [2] | [3] | [4] | [5] | [17]
inactive: all other assays above

CC[C@H](NC(=O)c1cc(F)ccc1NS(=O)(=O)c1cccc2cccnc12)c1ccccc1
active: [8] 0.13 µM
not listed: [1] | [2] | [3] | [9] | [15] | [17] | [18]
inactive: all other assays above

Oc1ccccc1
not listed: [15] | [16] | [17] | [19]
inactive: all other assays above

CC(C)(C)c1csc(-c2cc3cc(OCc4ccccc4CC(=O)O)ccc3o2)n1
inactive: [15] | [16] | [4] | [6] | [18] | [7] | [10]
active: [8] 8.91 µM | [9] 33.4 µM | [11] 35.7 µM | [12] 20.5 µM | [13] 29.8 µM | [14] 22.4 µM

C[C@]12CC[C@@H]3c4ccc(O)cc4CC[C@H]3[C@@H]1CCC2=O
not listed: [10] | [15] | [17]
inactive: all other assays above
